{
  "source": "the supplement of paper PMC11417369",
  "note": "± gives the standard deviation of the averaged measurements. Whole data set: some 25,000 sequences, median “ln(normalized median fluorescence intensity)” near 10, cut for the highest 2% near 12. The sample holds the highest values, similar sequences and a random draw of the others, so the mix is not that of the screen.",
  "data": [
    {"tested_on": "PfAP2-G AP2 domain (GST-tagged)", "assay": "gcPBM binding intensity (ln(normalized median fluorescence intensity)); higher = stronger DNA binding", "in_short": "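The highest Masliner-normalised natural-log median intensity across replicate spots of either probe orientation is reported as binding intensity. GST-tagged P. falciparum DNA-binding domains expressed in E. coli were applied for 1 h to an Agilent 4 × 180k array of primer-extended double-stranded 36-bp intergenic genomic probes plus negative controls, and bound protein was detected with Alexa488 anti-GST antibody and scanned at 488 nm.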", "values": [
      {"sequence": "GCTTTTAAAATAATTGGTACACATGTATAAATTCAA [XGTACX_site2327]", "gcPBM binding intensity (ln)": "11.1 ± 0.69"},
      {"sequence": "TTTGATGGTACACGTACACACCTTGCAAATATTTTT [CACACA_site4645]", "gcPBM binding intensity (ln)": "11.8 ± 1"},
      {"sequence": "CAAAAATAAATATAAACACACAATAAATAAATAAAT [CACACA_site891]", "gcPBM binding intensity (ln)": "9.74 ± 0.057"},
      {"sequence": "ATCAAATAATAGCAAACACACAAAAAATAAAAAAAA [CACACA_site4146]", "gcPBM binding intensity (ln)": "9.96 ± 0.15"},
      {"sequence": "TATATATATATATGTTGTACAAAAATGTAAAATATA [XGTACX_site7761]", "gcPBM binding intensity (ln)": "11.1 ± 0.57"},
      {"sequence": "TTCTTTAAAATATTATGTACACATTGCGAACAGTTT [XGTACX_site5418]", "gcPBM binding intensity (ln)": "11.7 ± 1"},
      {"sequence": "GTTTTTTATAATTGTAGTACAAGAAGATATTTTTAT [XGTACX_site5443]", "gcPBM binding intensity (ln)": "11.5 ± 0.86"},
      {"sequence": "TTTTTCATAAAAAAATAAAAAAAATTAACATAGAAA [XGTACX_negctrl_site11]", "gcPBM binding intensity (ln)": "9.95 ± 0.26"},
      {"sequence": "TATATAAACATCGGTAGTACACACATTCATGTATTT [XGTACX_site6443]", "gcPBM binding intensity (ln)": "11.5 ± 0.71"},
      {"sequence": "TATATATATTTATGTACACACATATATACCTTTCAT [CACACA_site5479]", "gcPBM binding intensity (ln)": "11.4 ± 0.86"},
      {"sequence": "ATATAATAGAAGTGTACACACATATTTATGGGTGTA [CACACA_site5686]", "gcPBM binding intensity (ln)": "11.5 ± 0.91"},
      {"sequence": "AAATATATATAAGCGTGTACACATTCTGAGTGTTGT [XGTACX_site1088]", "gcPBM binding intensity (ln)": "11.7 ± 1.1"},
      {"sequence": "ATATAAATATAAACATGTACATATATATATATATAT [XGTACX_site2824]", "gcPBM binding intensity (ln)": "11.1 ± 0.69"},
      {"sequence": "AATTAATAAGAAAGGTGTACAGAAAAAAAAAAATAT [XGTACX_site2106]", "gcPBM binding intensity (ln)": "11.5 ± 0.8"},
      {"sequence": "AACTGTAATTTTATACGTACATAAATAATATTATAT [XGTACX_site4277]", "gcPBM binding intensity (ln)": "11.7 ± 0.93"},
      {"sequence": "GTTATTAAAAACGGGTGTACACATATATAAATATAT [XGTACX_site1234]", "gcPBM binding intensity (ln)": "11.6 ± 0.86"},
      {"sequence": "CGATATGTTCAATATTGTACTATTTATAATAATATG [XGTACX_site3051]", "gcPBM binding intensity (ln)": "11 ± 0.69"},
      {"sequence": "GTGTGTGTATATATTTGTACATATATTTAAACATAT [XGTACX_site1074]", "gcPBM binding intensity (ln)": "11.4 ± 0.71"},
      {"sequence": "ATATATATATATATATGTACTAAATATTCATCCTTA [XGTACX_site6039]", "gcPBM binding intensity (ln)": "11 ± 0.65"},
      {"sequence": "CAGTTATTTTAATGTGGTACACAATTTTAAAATTAT [XGTACX_site8571]", "gcPBM binding intensity (ln)": "11.5 ± 0.93"},
      {"sequence": "ATTTAAATACAAAATTGTACTTTTCTATATTTAACA [XGTACX_site6146]", "gcPBM binding intensity (ln)": "11.3 ± 0.64"},
      {"sequence": "CATATGCGTCTTGCCTTGCACACTTTTATGAAAAAA [CACACA_site2055]", "gcPBM binding intensity (ln)": "10.4 ± 0.26"},
      {"sequence": "AATGAATAAATAAACACACACACATATATAAATATG [CACACA_site6160]", "gcPBM binding intensity (ln)": "10.05 ± 0.014"},
      {"sequence": "TAAGGTTCATTAAAGTGTACACATAAATACCGTAAC [XGTACX_site8212]", "gcPBM binding intensity (ln)": "11.6 ± 0.95"},
      {"sequence": "ATAAAGTATATTATATGTACATATATATATTATATA [XGTACX_site1345]", "gcPBM binding intensity (ln)": "11.1 ± 0.52"},
      {"sequence": "GGTCTTATTTTTAGTAGTACAAATATAATATACATA [XGTACX_site6483]", "gcPBM binding intensity (ln)": "11.4 ± 0.83"},
      {"sequence": "AATAATATATTTAGGGGTACATAATAATATATTTTA [XGTACX_site8366]", "gcPBM binding intensity (ln)": "11.6 ± 1.1"},
      {"sequence": "AGTTTAAATTAAATTACACACTACGAATAATATATT [CACACA_site7811]", "gcPBM binding intensity (ln)": "9.895 ± 0.007"},
      {"sequence": "TTTTTTTTTTTTATTTGTACACATTTTCATATTTTT [XGTACX_site4406]", "gcPBM binding intensity (ln)": "11.3 ± 0.98"},
      {"sequence": "TAATGGTGTTCATGTGGTACACTTTATAAATTGGCA [XGTACX_site729]", "gcPBM binding intensity (ln)": "11.7 ± 1.1"},
      {"sequence": "AAATTTTAAATAGTATGTACGTATGAAATATATATG [XGTACX_site7511]", "gcPBM binding intensity (ln)": "11.4 ± 0.79"},
      {"sequence": "CAAAAATTACCCTTGTGTACACATATATTATATGTA [XGTACX_site1124]", "gcPBM binding intensity (ln)": "11.6 ± 0.91"},
      {"sequence": "TAAAATATAAGACACACACACATATATTTATATATC [CACACA_site6248]", "gcPBM binding intensity (ln)": "9.96 ± 0.099"},
      {"sequence": "ATTTATATTACAAAAAGTACACACATAAATAAATAC [XGTACX_site1827]", "gcPBM binding intensity (ln)": "11.6 ± 0.92"},
      {"sequence": "TATATGCATAATAACTGTACACAAATTGGGGTTGAT [XGTACX_site459]", "gcPBM binding intensity (ln)": "11.6 ± 0.63"},
      {"sequence": "TTTTTTAACCTTTTATGTACACAATATTTAACATTT [XGTACX_site1170]", "gcPBM binding intensity (ln)": "11.6 ± 0.95"},
      {"sequence": "TATACAAAATAACTAGCACACATATGTATAAACATA [CACACA_site9236]", "gcPBM binding intensity (ln)": 10.2},
      {"sequence": "ATATAAATATGACACACACACAAAAAAAATAAAGAC [CACACA_site6208]", "gcPBM binding intensity (ln)": "10.3 ± 0.2"},
      {"sequence": "AATATAAATAAAAAATTGATTTCTTTAAAAAGGTAT [CACACA_negctrl_site1038]", "gcPBM binding intensity (ln)": "9.67 ± 0.18"},
      {"sequence": "TATATATGTATGTATTGTACAATTAAAAATATGTAT [XGTACX_site3990]", "gcPBM binding intensity (ln)": "10.8 ± 0.43"},
      {"sequence": "TATAAAAGGTAAGAGTGTACAAGTAAAAAATTTTTA [XGTACX_site771]", "gcPBM binding intensity (ln)": "11.2 ± 0.7"},
      {"sequence": "AAAAATTTATTTAAAAGTACATAAAATAAAGGTGGA [XGTACX_site7591]", "gcPBM binding intensity (ln)": "11.4 ± 0.69"},
      {"sequence": "AAACTAACTCTAACATGTACATATATATATATATAT [XGTACX_site6949]", "gcPBM binding intensity (ln)": "11.1 ± 0.66"},
      {"sequence": "ATAAAGAAAAGGAACACACAAATATGTAAATATGTA [CACACA_site6356]", "gcPBM binding intensity (ln)": "10.06 ± 0.085"},
      {"sequence": "TTATCACATTATTGCACACACATAAAGAAAAAAATA [CACACA_site2841]", "gcPBM binding intensity (ln)": "10.4 ± 0.5"},
      {"sequence": "ATCTTTCGAACATGTACACACAGAAAAAAAAAAAAA [CACACA_site5393]", "gcPBM binding intensity (ln)": "11.3 ± 1"},
      {"sequence": "GTATGTATGTATATATGTACACATTATTATTTAATG [XGTACX_site5802]", "gcPBM binding intensity (ln)": "11.6 ± 1"},
      {"sequence": "TTTTCCTTTCACAATGGTACACAAATATACATGCAA [XGTACX_site7244]", "gcPBM binding intensity (ln)": "11.2 ± 0.8"},
      {"sequence": "TAATTTACACCTACGTGTACACACAAAAATATGTTT [XGTACX_site1868]", "gcPBM binding intensity (ln)": "11.6 ± 0.95"},
      {"sequence": "ATATATTGAACATATTGTACATTTTGTTAATATTTT [XGTACX_site7622]", "gcPBM binding intensity (ln)": "10.7 ± 0.43"},
      {"sequence": "CCGTATTCAAAAAGGAGTACACAATTATATGTTATA [XGTACX_site641]", "gcPBM binding intensity (ln)": "11.7 ± 1"},
      {"sequence": "AATTTTATTTAATTTTTTTGGGAAATGATAAAATTT [CACACA_negctrl_site934]", "gcPBM binding intensity (ln)": "9.88 ± 0.2"},
      {"sequence": "TAGTAACTTGTATTCACACAAATTATATTATATTAC [CACACA_site5041]", "gcPBM binding intensity (ln)": "9.965 ± 0.021"},
      {"sequence": "CCACATATACAAAACACACACACAACGTTTTAATAA [CACACA_site1978]", "gcPBM binding intensity (ln)": "10.1 ± 0.16"},
      {"sequence": "ATATATATATATATATGTACATATTTGATTTTTCTT [XGTACX_site8171]", "gcPBM binding intensity (ln)": "11.1 ± 0.79"},
      {"sequence": "CCCCCCCACGAACACACACACATACATACCACATAT [CACACA_site7149]", "gcPBM binding intensity (ln)": "12 ± 1"},
      {"sequence": "AAAAAAATATAAATACGTACATATATATATATATAT [XGTACX_site432]", "gcPBM binding intensity (ln)": "11.5 ± 0.98"},
      {"sequence": "TATATATGTATCAAGTGTACAGTTTTAAAAAAAAAA [XGTACX_site6011]", "gcPBM binding intensity (ln)": "11.4 ± 0.87"}
    ]}
  ]
}
